Screens from PubChem.
NPC1 promoter act: qHTS Assay for NPC1 Promoter Activators; Huh7 NPC1 promoter luciferase reporter, 24 h; Potency, µM (titrated, usually from 9.22 µM), usual class: activators; 320,000 compounds, 2.4% hits; AID 485313, 2010; further: nearly all actives have a fitted effect of over 60% in size
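Compounds in DMSO were transferred onto Huh7 NPC1-luciferase reporter cells pre-incubated 2 h; after 24 h at 37 °C, Amplite reagent was dispensed and luminescence recorded 10 min later.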
FLuc counter: qHTS profiling assay for firefly luciferase inhibitor/activator using purifed enzyme and Km concentrations of substrates (counterscreen for miR-21 project). purified FLuc, Km substrates, luminescence inhibition. Potency, µM (highest dose often 57.5 µM), usual class: inhibitors. 360,000 compounds, 6.9% hits. AID 588342, 2011; further: nearly all actives have a fitted effect of over 55% in size
Target sequence (P08659 whole entry, looked up): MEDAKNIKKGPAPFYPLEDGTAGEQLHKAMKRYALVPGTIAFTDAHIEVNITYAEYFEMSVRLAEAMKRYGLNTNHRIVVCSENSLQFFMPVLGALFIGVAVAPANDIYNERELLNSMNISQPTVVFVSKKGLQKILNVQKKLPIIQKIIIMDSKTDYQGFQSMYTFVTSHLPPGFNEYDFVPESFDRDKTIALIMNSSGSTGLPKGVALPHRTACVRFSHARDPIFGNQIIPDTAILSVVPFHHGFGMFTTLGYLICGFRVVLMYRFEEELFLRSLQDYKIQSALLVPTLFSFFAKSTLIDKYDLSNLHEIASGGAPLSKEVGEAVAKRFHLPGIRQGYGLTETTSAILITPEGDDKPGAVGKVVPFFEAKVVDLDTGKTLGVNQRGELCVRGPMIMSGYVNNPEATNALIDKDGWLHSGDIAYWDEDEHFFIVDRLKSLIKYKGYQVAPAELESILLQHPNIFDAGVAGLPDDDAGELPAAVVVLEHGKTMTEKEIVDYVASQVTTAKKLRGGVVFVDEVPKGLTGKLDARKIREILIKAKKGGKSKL
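Biochemical qHTS of compounds, final roughly 60 µM downward over six points, against 10 nM purified firefly luciferase using Km concentrations of substrates (10 uM D-luciferin, 10 uM ATP) in Tris acetate pH 7.5 buffer; luminescence output.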
p53 reactivator: qHTS assay for re-activators of p53 using a Luc reporter. AID 504706, 2011. H1299 p53-A138V BP100-luciferase reporter, luminescence, 24 h. 320,000 compounds, 0.063% hits. Potency, µM (series often up to 92.2 µM), actives largely listed as activators; further: nearly all actives have a fitted effect of over 45% in size
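H1299 (p53-null), stable ts p53-A138V + BP100-Luc; 1000 cells/well, Opti-MEM/10% FBS; cpd 4 pt, 1:5; 24 h, 37 deg C, 5% CO2; detection reagent 10 min RT; luminescence.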
SMN2 splice enh: qHTS Assay for Enhancers of SMN2 Splice Variant Expression | HEK293 SMN2-luciferase splicing reporter, luminescence, 30-36 h | Potency, µM (doses to about 46.1 µM), most hits filed as activators | 210,000 compounds, 2.8% hits | AID 1458, 2008; further: nearly all actives have a fitted effect of over 55% in size
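HEK293 cells carry an SMN2 […]–luciferase reporter in which exon 7 inclusion puts luciferase in frame. Cells were plated 10-12 h before compound addition, then incubated 30-36 h at 37C. ONE-Glo luminescence was read; sodium butyrate at 4.5 mM final served as control.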
ELG1 genotox: qHTS screen for small molecules that induce genotoxicity in human embryonic kidney (HEK293T) cells expressing luciferase-tagged ELG1; HEK293T ELG1-luciferase reporter, luminescence, 16 h; 330,000 compounds, 1.3% hits; Potency, µM (doses to about 46 µM), actives largely listed as activators; AID 504466, 2011; further: nearly all actives have a fitted effect of over 60% in size
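Cells (2,000/well) expressing the ELG1-luciferase fusion are dosed by pin tool and kept 16 hr at 37 °C, 5% CO2. Signal comes from ONE-Glo luciferase reagent after 30 min at room temperature.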
Rab9 prom act: qHTS Assay for Rab9 Promoter Activators; Huh7 Rab9 promoter-luciferase reporter, luminescence, 24 h; Potency, µM (doses to about 9.22 µM), hits mostly activators; 320,000 compounds, 2.8% hits; further: nearly all actives have a fitted effect of over 60% in size
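Luminescence read-out: Huh7 cells stably expressing Rab9-luciferase, treated 24 h with compound at 37 °C, then lysed with luciferase reagent for 10 min at ambient before reading.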
Of the large screens only hits and unclear results are named; the others gave an inactive call. Compounds with a hit are over-represented: about 7.3% of the library has one in this group of screens. The call rests on the fitted dose curve; in most records, active means well fitted curve in the direction sought with a large enough effect; inconclusive means small, poorly fitted or top-dose-only effect, or another doubt; inactive means no such curve, though single readings can be large; an effect the other way counts as inactive or inconclusive.

CCOc1cccc(NC(=O)C2CC(=O)N(C)C(=Nc3cccc(OC)c3)S2)c1 (centres undefined)	none (no result: NPC1 promoter act, p53 reactivator, ELG1 genotox, Rab9 prom act)
NC(=O)C1=C[C@H](C2CCCCC2)C[C@H](OCc2ccc(CO)cc2)O1	NPC1 promoter act 2.5µM, FLuc counter 11µM, ELG1 genotox 2.9µM, Rab9 prom act 3.2µM (no result: SMN2 splice enh)
CCCC(=O)Nc1cccc(-c2cn3cccnc3n2)c1	none
CCCC(=O)OCC(=O)c1[nH]c(C)c(C(C)=O)c1C	FLuc counter inconclusive
CCOC(=O)c1nn(-c2ccc(C)cc2)cc1C(=O)c1ccccc1	NPC1 promoter act 4µM, FLuc counter 1.9µM, SMN2 splice enh 11µM, ELG1 genotox 2.6µM, Rab9 prom act 2.8µM
CCOc1ccccc1NC(=O)c1cc(-c2cc(OC)c(OC)c(OC)c2)nc2ccccc12	none (no result: SMN2 splice enh)
Cc1cccc(N2CCN(C(=O)c3ccc(NC(=O)c4nsc5ccccc45)cc3)CC2)c1C	FLuc counter 6µM (no result: NPC1 promoter act, p53 reactivator, SMN2 splice enh, ELG1 genotox, Rab9 prom act)
O=C(Cc1ccc(F)cc1)Nc1nnc(SCC(=O)N2CCCCC2)s1	none
CC1=N[C@@](C)(COC(=O)[C@]2(C)N[C@](C)(CO)CO2)COC1=O	none (no result: NPC1 promoter act, FLuc counter, p53 reactivator, ELG1 genotox, Rab9 prom act)
COc1cccc(NC(=O)c2cccc(C(=O)Nc3cccc(OC)c3)n2)c1	FLuc counter inconclusive (no result: SMN2 splice enh)
CCC(C)Nc1nc(-c2ccc3c(c2)NC(=O)CO3)cs1 (centres undefined)	FLuc counter 16.9µM, p53 reactivator inconclusive, Rab9 prom act inconclusive
Cc1cc(C(=O)N/N=C/c2ccccc2)c(C)o1	NPC1 promoter act inconclusive, FLuc counter 11µM, ELG1 genotox inconclusive, Rab9 prom act 3.2µM (no result: SMN2 splice enh)
COc1cccc(NC(=S)N2CCC(c3ccc(C)cc3)C2)c1 (centres undefined)	FLuc counter 13.5µM, p53 reactivator inconclusive, Rab9 prom act inconclusive (no result: SMN2 splice enh)
Cc1oc(/N=C/c2ccccc2O)c(C#N)c1C	none
O=C(CCCOc1ccccc1)N1CCN(c2ccc(F)cc2)CC1	FLuc counter 26.9µM, ELG1 genotox inconclusive
COc1ccc(S(=O)(=O)CCC(=O)N2CCN(c3ccccc3F)CC2)cc1	none (no result: SMN2 splice enh)
Cc1ccc(-c2nc3ccccc3[nH]2)cn1	NPC1 promoter act inconclusive, FLuc counter 15.1µM, ELG1 genotox inconclusive, Rab9 prom act inconclusive (no result: SMN2 splice enh)
Cc1ccc(-c2nc(CS(=O)CC(=O)N3CCN(c4ccc(Cl)cc4)CC3)c(C)o2)cc1 (centres undefined)	none (no result: NPC1 promoter act, p53 reactivator, SMN2 splice enh, ELG1 genotox, Rab9 prom act)
COC(=O)c1sc(NC(=O)c2ccc(C)o2)nc1C	NPC1 promoter act inconclusive, FLuc counter 5.4µM, p53 reactivator inconclusive, SMN2 splice enh 1.6µM, ELG1 genotox inconclusive, Rab9 prom act 2.8µM
COc1ccc(Nc2oc(-c3ccc(COc4cccc(C)c4)o3)nc2C#N)cc1	none (no result: NPC1 promoter act, p53 reactivator, SMN2 splice enh, ELG1 genotox, Rab9 prom act)
Cc1oc(-c2ccccc2F)nc1CS(=O)CC(=O)NC(C)C (centres undefined)	none (no result: NPC1 promoter act, p53 reactivator, ELG1 genotox, Rab9 prom act)
O=C(CSc1nncs1)Nc1ccc2c(c1)OCCO2	NPC1 promoter act inconclusive, FLuc counter inconclusive, ELG1 genotox 14.6µM, Rab9 prom act inconclusive
Cc1nc2ccc(-c3nc4ccccc4[nH]3)cc2[nH]1	NPC1 promoter act 1.41µM, FLuc counter 4.78µM, SMN2 splice enh 2.82µM, Rab9 prom act 0.631µM
COc1ccc(-c2cc(C(F)(F)F)n3nc(C(=O)N4CCCCC4)cc3n2)cc1	FLuc counter inconclusive
Cc1ccc(C(=O)CCC(=O)Nc2ccc(C)cc2C)cc1	none (no result: NPC1 promoter act, p53 reactivator, SMN2 splice enh, ELG1 genotox, Rab9 prom act)
COc1ccc(NC(=S)N2CCC(c3ccc(C)cc3)C2)cc1 (centres undefined)	FLuc counter inconclusive (no result: SMN2 splice enh)
O=C(NCCc1ccccc1)c1nc(-c2cccs2)no1	NPC1 promoter act inconclusive, FLuc counter 13µM, p53 reactivator inconclusive, SMN2 splice enh 14µM, ELG1 genotox inconclusive, Rab9 prom act 5.6µM
Cc1ccc(OCC(=O)NCc2ccccn2)c(Br)c1	NPC1 promoter act inconclusive, FLuc counter 17µM, ELG1 genotox inconclusive, Rab9 prom act inconclusive
COC(=O)C1=C(C(=O)OC)[C@@H]2N(C)c3ccc(OC)cc3[C@@]23C[C@@H](C(=O)OC)N(S(=O)(=O)c2ccc(C(F)(F)F)cc2)C3=N1	none (no result: NPC1 promoter act, FLuc counter, p53 reactivator, ELG1 genotox, Rab9 prom act)
Cc1cccc(C)c1Nc1nnc(SCc2nc3ccccc3s2)s1	FLuc counter 6µM, p53 reactivator inconclusive, SMN2 splice enh inconclusive, ELG1 genotox inconclusive
Cc1ccc2[nH]cc(C(=O)NCc3cccs3)c(=O)c2c1	none
Cc1cc(C(=O)N/N=C/c2ccc([N+](=O)[O-])cc2)c(C)o1	FLuc counter 27µM
COC(=O)c1ccc(NC(=O)c2ccc3nccnc3c2)cc1	FLuc counter inconclusive (no result: SMN2 splice enh)
CCN1C(=O)/C(=C2/C=Cc3ccccc3N2C)OC1=S	NPC1 promoter act 2.51µM, FLuc counter inconclusive, SMN2 splice enh inconclusive, ELG1 genotox inconclusive, Rab9 prom act 3.55µM
Cc1ccc(C(=O)CNc2ccc(Br)cc2)cc1	none
C/C(=N\OC(=O)c1ccccc1F)c1nccs1	FLuc counter 1.35µM
O=C1C2=C(Nc3cc([N+](=O)[O-])ccc3N2)O[C@@H]1c1c[nH]c2ccc(COc3ccccc3)cc12	none (no result: NPC1 promoter act, FLuc counter, p53 reactivator, ELG1 genotox, Rab9 prom act)
Cc1ccc(N/C=C/C(=O)C(C)(C)C)c(O)c1	FLuc counter 19µM, p53 reactivator inconclusive
COc1ccc(-c2cc3ccccc3cn2)cc1	NPC1 promoter act 0.631µM, FLuc counter 0.849µM, p53 reactivator inconclusive, ELG1 genotox 2.59µM, Rab9 prom act 0.631µM (no result: SMN2 splice enh)
NC(=S)NN=Cc1ccc(-c2ccc(S(=O)(=O)Nc3ncccn3)cc2)o1	none (no result: NPC1 promoter act, FLuc counter, SMN2 splice enh, Rab9 prom act)
Cc1ccccc1SCC(=O)NNC(=O)c1ccccc1O	FLuc counter 23.9µM, ELG1 genotox inconclusive (no result: SMN2 splice enh)
CN(CCn1ccnc1)Cc1cn(Cc2ccccc2)nc1-c1ccc2c(c1)OCO2	none (no result: SMN2 splice enh)
